From PubChem BioAssay (NCI)
This is part of a sample that, as a whole, favours compounds with a hit. Of some 83,000 tested, about 20% had one in any assay.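 Compound tested at a single concentration for 48 hours in 96-well plates; a percent growth value below 10 was scored as active.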 Unmarked numbers belong to inactive results. Calls of active or inactive are those of the source.

test system: HL-60(TB) leukemia; assay: NCI-60 one-dose screen, 48 h (100 = growth as untreated, 0 = no growth, -100 = all killed); details: 10 µM unless noted

Compared with `Cn1cc(-c2ccc3c(Nc4cccc(NC(=O)Nc5cccc(F)c5)c4)ncnc3c2)cn1`, `O=S(=O)(NCCNc1cc(-c2cn(-c3ccccc3)nc2-c2ccccc2)ccn1)c1ccc(F)cc1` is lower in growth: 74.1% for the first, 69.9% for the second.

First: O=S(=O)(NCCNc1nccc(-c2c(-c3ccc(F)c(O)c3)nc3occn23)n1)c1ccccc1
Second: COc1ccc(-c2cc(-c3ccc(Nc4nc(Nc5ccccc5)nc(Nc5ccc(Cl)cc5)n4)cc3)nc(N)c2C#N)cc1
The growth of the first is higher: 63.6% for the first, 33.1% for the second.

Compared with `COc1ccc(Nc2nc(N)nc3c2CCc2occc2-3)cc1`, `Cc1ccc(NCc2cn(-c3ccc(C(=O)O)cc3)nc2-c2ccc(C(=O)O)cc2)cc1` is higher in growth: 88.8% for the first, 106% for the second.

Compared with `CCCCC/C(=C\c1ccccc1)C1OC(C)C(C)O1` (centres undefined), `N#Cc1c(-c2ccccc2)nc(SCC(=O)N2CCN(c3ccccc3)CC2)[nH]c1=O` is lower in growth: 115% for the first, 62.5% for the second.

Going from `NS(=O)(=O)Oc1ccc2c(ccn2C(=O)C23CC4CC(CC(C4)C2)C3)c1` to `Clc1ccc(-c2cnc3nonc3n2)s1`, the growth falls from 97.6% to 29%.

First: Nc1cc2c(cc1N)-c1cc(N)c(N)cc1C2
Second: CN1CCN(c2ccc3nc(-c4ccc5nc(-c6ccc(C(F)(F)F)cc6)[nH]c5c4)[nH]c3c2)CC1
The growth of the first is higher: 103% for the first, 23.9% for the second.

In the case of `COc1ccc(-c2cs/c(=N\N=C\c3ccc(O)cc3O)n2/N=C/c2ccc(O)cc2O)cc1`, the growth was -32.6% (active).
With `COc1ccc(/C=C(\C#N)c2cc(OC)c3c(c2)OCO3)cc1` the growth was -1.4% (active).
